Values joined by “and” are separate entries in the source; they are usually repeats but may differ in a detail not shown here. Equal entries are not always repeated. Out of some 16,000 compounds screened, about 5,100 (32%) were called active. About 25% were inconclusive and are not listed. Some of the results follow. A number with no mark means an inactive call. The call rests on the fitted dose curve; in most records, active means well fitted curve in the direction sought with a large enough effect; inconclusive means small, poorly fitted or top-dose-only effect, or effect the other way; inactive means no such curve, though single readings can be large or run the other way.
On the % scale 0 is the no-effect control and ±100 the full control effect.

For this test, the target named is Cytochrome P450 3A4 (Homo sapiens) (UniProt P08684). Nature of the test: Cytochrome panel assay with activity outcomes. The following applies: recombinant CYP, pro-luciferin dealkylation, luminescence, p450-cyp3a4; series mostly up to 57.1 µM; activity, negative = inhibition: at the top concentration.
Sequence of Cytochrome P450 3A4 (Homo sapiens) (P08684 whole entry, looked up): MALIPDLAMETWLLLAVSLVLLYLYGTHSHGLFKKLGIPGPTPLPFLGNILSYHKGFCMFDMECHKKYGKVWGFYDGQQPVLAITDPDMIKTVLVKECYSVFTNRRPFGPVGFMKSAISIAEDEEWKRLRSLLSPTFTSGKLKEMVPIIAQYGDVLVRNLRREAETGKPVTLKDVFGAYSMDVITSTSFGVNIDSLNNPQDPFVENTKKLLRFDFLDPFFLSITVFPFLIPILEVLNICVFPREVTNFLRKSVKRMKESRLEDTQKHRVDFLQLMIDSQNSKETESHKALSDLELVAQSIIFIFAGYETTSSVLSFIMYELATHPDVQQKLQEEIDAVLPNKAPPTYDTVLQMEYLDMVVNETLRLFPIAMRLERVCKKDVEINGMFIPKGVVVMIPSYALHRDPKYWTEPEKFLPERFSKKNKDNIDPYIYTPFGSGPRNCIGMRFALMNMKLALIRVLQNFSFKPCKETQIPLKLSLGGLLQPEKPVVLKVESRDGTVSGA
As for `Cc1cc(C)c(S(C)(=O)=O)c(Oc2ccc(F)cc2)n1`, the activity, negative = inhibition is 26.1% [at 2.29 µM].
For the compound `C[C@@H](C(=O)Nc1ccc2ccccc2c1)[C@@H]1C[C@@]1(C)[C@@H](N)c1ccccc1`, the concentration at half-maximal activity (AC50) was 7940 nM (active).
On the same count and under the same terms, for `CS(=O)(=O)Nc1cccc(-c2nc(NCCN3CCOCC3)c3ccccc3n2)c1` the value was 15800 nM (active); for `CC(NC(=O)CCSc1nc(-c2ccc3c(c2)OCO3)cc(C(F)(F)F)n1)c1ccccc1` (stereo unspecified), 39.8 nM (active).
Consider `CCOC(=O)c1ccccc1NC(=O)CSc1cccc[n+]1[O-]`, for which the “activity, negative = inhibition” value was -12.9%.
Turning to `CCOc1ccc(C(C)=O)cc1N1C(=O)C2C(C1=O)C1C=CC2C12CC2` (stereo unspecified), the “activity, negative = inhibition” value was -8.58%.
With `O=C(NNC(=S)NC(=O)c1cccnc1)c1ccccc1`, the “activity, negative = inhibition” value was 1.97% [at 2.29 µM].
As for `O=c1c2ccccc2nnn1CSc1ccc2c(c1)OCCO2`, the AC50 result is “inactive”.
For the compound `CCN1C(=O)[C@H]2[C@H]3[C@H](O)[C@H](O)C/C(=N/OC[C@@H](O)COCc4ccco4)[C@@H]3CC[C@@H]2C1=O`, the activity, negative = inhibition is -23.4% [at 11.4 µM] and -18.4% [at 11.4 µM].
Regarding `C=C1CCO[C@@]2([C@H](O)[C@@](C)(O)CO)NC(=O)[C@]1(O)NC2=O`, the activity, negative = inhibition is -2.69% [at 11.4 µM].
Consider `CCC(C(=O)NC(C)(C)C)N(C(=O)Cn1nnc(-c2cccs2)n1)c1cnc2ccccc2c1` (stereo unspecified), for which the AC50 is 2000 nM (active).
With `C[N+]1(C)CCc2cc(O)c(O)cc2[C@H]1Cc1ccc(O)c(O)c1`, the activity, negative = inhibition is -3.96% [at 11.4 µM].
In the case of `O=C1Oc2ccccc2C2(O)C3CCCCCC3C12` (stereo unspecified), the activity, negative = inhibition is -27.4% [at 11.4 µM].
Same read-out and setting: for `CCNc1nc(Oc2c(Cl)cccc2Cl)cc(C(F)(F)F)n1` the value was -8.36%.
The same measure, in the same setting: for `COc1ccc(C2C(C(=O)c3ccco3)=C(O)C(=O)N2Cc2cccnc2)cc1OC` (stereo unspecified) the value was -18.7%.
Take `CC(NC(=O)CCSc1nc(-c2ccco2)cc(C(F)(F)F)n1)c1ccccc1` (stereo unspecified): the AC50 was 20000 nM (active).
Same read-out and setting: for `N#Cc1cccc(-c2nc(NCCN3CCOCC3)c3ccccc3n2)c1` the value was 12600 nM (active).
As for `CCc1ccc2c(c1)cc(CN(C(=S)Nc1cccc(C)c1)C1CC1)c1nnnn12`, the half-maximal activity concentration (AC50) was 2240 nM (active).
On to `N#C/C(=C\N1CCNC1=S)C(=O)c1ccc2ccccc2c1`, for which the activity, negative = inhibition was -26% [at 11.4 µM].
In the case of `Cc1cnc(CNc2ncncc2-c2cccc(C#N)c2)cn1`, the half-maximal activity concentration (AC50) is 2000 nM (active).
As for `COCCn1c(=O)c(C)nc2cnc(N3CCNCC3)nc21`, the AC50 result is “inactive”.
Take `CN1CCCN(C2C3CC4CC(C3)CC2C4)CC1` (stereo unspecified): the “activity, negative = inhibition” value was -0.38%.
Still for that read-out and setting: for `CCC(C)NC(=O)Cn1cnc2sc(C)cc2c1=O` (stereo unspecified) the value was -19.8%.
In the case of `Cc1ccc(C)c(NC(=O)Cn2c([N+](=O)[O-])cnc2C)c1`, the “activity, negative = inhibition” value was -16.5%.
Take `Cc1ccc(-n2nnnc2Sc2nc([N+](=O)[O-])nn2C)cc1C`: the AC50 was 15800 nM (active).
Turning to `C[C@@H](C(=O)Cc1ccc2ccccc2c1)[C@@H]1C[C@@]1(C)[C@@H](NP(=O)(c1ccccc1)c1ccccc1)c1ccccc1`, the AC50 was 1000 nM (active).
For the compound `CCOc1ccc(-n2c(C)nc3cc(C(=O)NCc4ccco4)ccc32)cc1`, the “activity, negative = inhibition” value is -16.2%.
Consider `COc1ccc2c(c1)CCC1[C@@H]2CCC2(C)[C@@H](NCCCCCCN3C(=O)C=CC3=O)CC[C@@H]12` (stereo partly specified), for which the “activity, negative = inhibition” value is 3.28%.
Consider `COC(=O)CCCC(=O)O`, for which the activity, negative = inhibition was -18.6% [at 11.4 µM].
For the compound `COc1cccc(-c2nc(NCCN3CCOCC3)c3ccccc3n2)c1`, the AC50 is 12600 nM (active).
With `O=C(Nc1cccc(Cl)c1Cl)c1snnc1-c1ccccc1`, the “activity, negative = inhibition” value was 13.9%.
Still for that read-out and setting: for `CC(C)(C)c1ccc(O)c(CN(Cc2c(O)ccc3ccccc23)C2CCCCC2)c1` the value was -11.1% [at 11.4 µM].
Turning to `CCOc1ncccc1C(=O)OCC(=O)Nc1cc(C)ccc1C`, the “activity, negative = inhibition” value is 0.451% [at 2.29 µM].
As to `Cn1c(C(=O)O)c(CC(=O)NCC2COc3ccccc3O2)c2ccccc21` (stereo unspecified), the “activity, negative = inhibition” value was -8.31% [at 11.4 µM].
The same measure, in the same setting: the figure for `CCCCCCCCCCCCCCCC(=O)C(F)(F)F` is -11.7%.
`Cc1cc(OC(=O)c2ccc(Cl)cc2Cl)nc(C)n1`: the “activity, negative = inhibition” value is -8.46%.
The same measure, in the same setting: the figure for `O=C(O)c1cc(-c2ccc(-c3ccccc3)cc2)nc2cc3ccccc3cc12` is 2.43% [at 11.4 µM].
Turning to `COc1cccc(-c2cncnc2NCc2cccs2)c1`, the AC50 was 1580 nM (active).
The same measure, in the same setting: the figure for `COc1cccc(-c2cncnc2NCc2cccc(C)c2)c1` is 398 nM (active); for `COc1cccc(-c2cncnc2NCc2ccccc2)c1` it is 316 nM (active).
Consider `COc1cccc(-c2cncnc2NCc2cnc(C)cn2)c1`, for which the concentration at half-maximal activity (AC50) was 1580 nM (active).
Still for that read-out and setting: the figure for `COc1ccc(C(=O)/C=C2/c3ccccc3CC(C)(C)N2C)cc1` is 7080 nM (active); for `COc1cccc(-c2cncnc2NCc2cccnc2)c1` it is 1260 nM (active).
In the case of `CS(=O)(=O)Nc1cccc(-c2nc(N3CCOCC3)c3ccccc3n2)c1`, the concentration at half-maximal activity (AC50) is 1580 nM (active).
Regarding `O=C(O)c1cccc(SSc2cccc(C(=O)O)c2)c1`, the “activity, negative = inhibition” value is -11.9% [at 11.4 µM].
Regarding `COC(=O)c1cc(NS(=O)(=O)c2ccc(N3CCCCC3)c([N+](=O)[O-])c2)cc(C(=O)OC)c1`, the AC50 is 2000 nM (active).
As to `O=C1[C@H]2[C@H]3[C@H](O)[C@H](O)C/C(=N/OC[C@@H](O)COCc4ccco4)[C@@H]3CC[C@@H]2C(=O)N1Cc1ccccc1`, the AC50 is 3160 nM (active).
Regarding `C=C[C@@]1(C)CC(=O)[C@@]2(O)[C@@]3(C)[C@@H](O)CCC(C)(C)[C@@H]3[C@H](OC(=O)CCN(C)C)[C@H](OC(C)=O)[C@@]2(C)O1`, the AC50 was 2510 nM (active).
Turning to `CC1CCN(c2ccc(S(=O)(=O)Nc3cc(C(=O)O)cc(C(=O)O)c3)cc2[N+](=O)[O-])CC1`, the half-maximal activity concentration (AC50) is 5620 nM (active).
Still for that read-out and setting: for `O=C1[C@H]2[C@H]3[C@H](O)[C@H](O)C/C(=N/OC[C@@H](O)COCc4ccco4)[C@H]3CC[C@@H]2C(=O)N1Cc1ccc2c(c1)OCO2` the value was 3160 nM (active); for `O=C1[C@H]2[C@H]3[C@H](O)[C@H](O)C/C(=N/OC[C@@H](O)COCc4ccco4)[C@@H]3CC[C@@H]2C(=O)N1Cc1ccc2c(c1)OCO2`, 3160 nM (active); for `COC(=O)c1cc(NS(=O)(=O)c2ccc(N3CCCCCC3)c([N+](=O)[O-])c2)cc(C(=O)OC)c1`, 6310 nM (active).
For the compound `CN1CCN(c2nc3c(c(=O)n(C)c(=O)n3C)n2C)CC1`, the activity, negative = inhibition is 0.305% [at 11.4 µM].
With `C[C@@H](C(=O)Nc1ccc2ccccc2c1)[C@H]1C[C@]1(C)[C@H](NP(=O)(c1ccccc1)c1ccccc1)c1ccccc1`, the half-maximal activity concentration (AC50) is 2000 nM (active).
The same measure, in the same setting: the figure for `c1cncc(-c2nc(NCCN3CCOCC3)c3ccccc3n2)c1` is 7940 nM (active).
In the case of `CC[C@@]1(O)C(=O)OCc2c1cc1n(c2=O)Cc2cc3c(CN(C)C)c(O)ccc3nc2-1`, the activity, negative = inhibition was -2.47% [at 11.4 µM].

The term AC50 denotes the concentration giving half of the maximal activity seen.

Values taken from PubChem BioAssay AID1851 (National Center for Advancing Translational Sciences (NCATS), 2009).
